# Insulin prom up – MIN6 insulin promoter up-regulation | AID 1625 | z-score at 5 µM | MIN6 insulin promoter-GFP reporter, high-content imaging; stronger effect = higher value | actives 0.3% (n = 190,000);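 active means z-score above 3 at 5 µM with at least 500 cells counted in the well; inconclusive means wells under 500 cells, flagged as cytotoxic or low count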
# INS promoter inh – TRM-6 insulin promoter activity inhibition; TRM-6 cells (human fetal islet line), insulin promoter-eGFP reporter, imaging; reporter expression induced with tamoxifen; inhibition, % at 2 µM; actives 0.9% (n = 130,000);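 active means inhibition above the mean plus 3 SD, with well images judged a real hit on visual review, cut at about 60% in these data, passing the limit was not always enough; inconclusive means inhibition over the cutoff but images rejected on review; inactive means inhibition not above the cutoff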
# WT yeast gro inh – growth inhibition of WT yeast, mitochondrial fusion screen | inhibition, % at 10 µM | AID 1362 | actives 2.1% (n = 190,000) | mitochondrial fusion phenotypic screen, WT strain; in the data active means inhibition above about 58%; tested in S. cerevisiae
# Lmaj promast – reduces viability of Leishmania major promastigotes | resazurin fluorescence viability | actives 9% (n = 200,000) | inhibition, % at 10 µM | AID 1063; in the data active means inhibition above about 50%;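 further: promastigotes grown with compound for 44 hours at 28 °C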
# Autophagy mod – alters autophagy in cells; MEF GFP-LC3 puncta imaging; test concentration mostly 10 µM; calls only at 10 µM (by protocol); AID 463193; actives 0.98% (n = 190,000);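 active means percentage of spot-positive cells more than 3 SD above its plate mean, without a fluorescence outlier flag or 80% toxicity; inconclusive means no clear call, values can overlap the other calls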;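 further: spot-positive cell cutoff set from DMSO-treated cells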
# Active calls of the source: *; i = inactive; ? = inconclusive; . = not tested or not shown; + = active, no number. An excerpt weighted towards active compounds, which were near 11% of everything screened.
SMILES,Insulin prom up,INS promoter inh,WT yeast gro inh,Lmaj promast,Autophagy mod
Cc1ccc(S(=O)(=O)CCC(=O)NCCN2C(=O)S/C(=C\c3ccccc3)C2=O)cc1,-0.33,.,7,8,i
Cc1ccsc1/C=N/Nc1nc(=O)[nH]nc1C,-0.75,.,70*,3,i
CCCCC1CC(/C(C)=N/NC(N)=O)OC1=O (stereo not given),0.93,49,-3,-1,i
C(=N\Nc1ccc2ccccc2n1)/c1ccc2c(c1)OCCO2,0.07,-33,32,35,i
CCOC(=O)C1=NN(C(=O)Nc2cccc(C(F)(F)F)c2)C2C(=O)N(c3cccc(C(F)(F)F)c3)C(=O)C12 (stereo not given),0.01,12,11,-11,i
CC1CCCCC1NC(=O)C(Cc1ccccc1)NS(=O)(=O)c1cccs1 (stereo not given),-0.54,-61,10,58*,i
CCOC(=O)N1CCC(NCCNC(=O)c2ccccc2Cl)CC1,1.8,0,-9,84*,i
CCCCn1c(=NC(=O)c2ccco2)c(C(=O)OCC)cc2c(=O)n3ccccc3nc21,-1.9,36,3,51*,i
COc1ccc2c(c1)OC13CCCCC1C2C(C(=O)c1ccccc1)C(=O)N3 (stereo not given),0.16,.,1,-1,i
O=S(=O)(c1ccc(OCC(O)CN2CCC(Cc3ccccc3)CC2)cc1)N1CCOCC1 (stereo not given),0.53,-38,5,100*,i
CN1CCC(N(C)C(=O)CCc2nc3ccccc3c(=O)[nH]2)CC1,0.13,2,25,-3,i
CC(C)Nc1nc(NC(C)C)nc(N(C)N)n1,.,43,26,24,i
C/C=C/C(=O)Nc1cccc(C2=NOC3(C2)C[C@@H](C(N)=O)N(C(=O)C(c2ccccc2)c2ccccc2)C3)c1 (stereo not given in full),0.69,.,.,.,.
Cc1ccc(Cn2c(=S)[nH]c3ccc(N4CCOCC4)cc3c2=O)o1,0.45,-37,0,-10,i
COC(=O)c1cnc2ccccc2n1,.,-26,5,-7,i
O=C(O)c1ccccc1Sc1c([N+](=O)[O-])cc(C(F)(F)F)cc1[N+](=O)[O-],-0.66,73*,-45,-8,i
CC(NCc1ccccc1Cl)C(=O)Nc1ccc(C#N)cc1 (stereo not given),-0.98,.,-4,-2,i
CCN(CC)S(=O)(=O)c1cccc(NC(=O)/C=C/c2cccc([N+](=O)[O-])c2)c1,-1.5,.,7,99*,i
CN(Cc1ccc(F)cc1)C(=O)COc1ccccc1-c1ccccc1,-0.24,.,64*,3,i
COc1ccc(C)cc1S(=O)(=O)N(CC(=O)N1CCOCC1)Cc1ccccc1,-0.55,.,-14,-1,i
CC(Sc1ccccc1)C(=O)NN=C1CCCCCC1 (stereo not given),8.1*,53,-1,-1,i
CCc1ccc(C(=O)COC(=O)c2n[nH]c3ccccc23)cc1,0.02,0,11,-2,i
CCOC(=O)NC1=NCC(C)S1 (stereo not given),-0.28,.,.,.,.
CCc1cc2c(C)cc(=O)oc2cc1OC(=O)C1CCCN1C(=O)OC(C)(C)C (stereo not given),-0.25,.,-5,89*,i
Nc1nc(SCc2ccc(Cl)cc2Cl)n[nH]1,-1.5,27,-5,-4,i
SMILES,Insulin prom up,INS promoter inh,WT yeast gro inh,Lmaj promast,Autophagy mod
Cn1cc(/C=C(\C#N)C(=O)Nc2ncc(Cc3cccc(Cl)c3)s2)c2ccccc21,-0.62,.,1,91*,i
Cc1ccccc1OCCC(=O)Nc1ccc(F)c(Cl)c1,0.15,-36,24,68*,i
Oc1ccc(Cl)cc1C=Nc1ccccc1Br,0.35,.,-4,-10,i
C=CCNC(=O)/C(C#N)=C/c1c(N(Cc2ccccc2)Cc2ccccc2)nc2ccccn2c1=O,-0.21,-33,20,76*,i
CCCCNC(=O)NNC(=O)c1cc(C)on1,0.05,.,.,.,.
COc1cc(/C=N/NC(=O)CCc2c(C)n[nH]c2C)ccc1O,.,17,-7,-4,i
CC[n+]1c(/C=C/c2c[nH]c3ccccc23)ccc2cc(C)ccc21,?,.,76*,100*,+
Cc1nnc(Cl)c2nn(-c3ccccc3F)c(C)c12,0.61,-31,-5,-3,i
C/C(=N\NC(=O)c1ccc(C)cc1C)c1ccc(-n2ccnc2)cc1,0.05,.,-13,79*,i
CCC(NC(=O)N(Cc1ccccc1)Cc1ccc2c(c1)OCO2)(C(F)(F)F)C(F)(F)F,0.65,-47,-3,67*,i
